Results filed as inconclusive are left out. Calls of active or inactive are those of the source. Calls come from the whole dose curve; as a rule, active = well fitted activation curve with a large enough effect; inconclusive = small, poorly fitted or top-dose-only effect; inactive = no such curve, though single readings can be large or run the other way. Numbered stars: 1 amine (or outer) side, 2 acyl side, 3 side chain; on linkers, the order of the positions; unused ones are H or OH. Bridge positions count the residues as written; N and C are the ends. Peptide text beside a SMILES is read from it. X4 = O=C(CCC[*:2])[*:1]
molecular target: Cellular tumor antigen p53 (Homo sapiens) (UniProt P04637); assay: Primary qHTS for small molecule compounds that upregulate eGFP-tagged delta133p53alpha (in N-terminal) cells. (AID 2060322); conditions: NCI-H358 eGFP-delta133p53alpha fluorescence, 24 h; activation: hits give high values; note: nearly all actives have a fitted effect of over 75% in size;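 for activation: series mostly up to about 56 µM; 0% = DMSO vehicle and 100% = reference activator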
In short: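 NCI-H358 cells pre-induced 24 h with 10 ng/ml doxycycline to express N-terminal eGFP-delta133p53alpha, then dosed 24 h at 37C without doxycycline; fixed, Hoechst-stained, GFP intensity by laser scanning cytometry, normalized to DMSO (0%) and 57.5 uM 5-azacytidine (100%).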
Potency is the fitted concentration of half-maximal effect.

Cellular tumor antigen p53 (Homo sapiens), sequence (P04637 whole entry, looked up): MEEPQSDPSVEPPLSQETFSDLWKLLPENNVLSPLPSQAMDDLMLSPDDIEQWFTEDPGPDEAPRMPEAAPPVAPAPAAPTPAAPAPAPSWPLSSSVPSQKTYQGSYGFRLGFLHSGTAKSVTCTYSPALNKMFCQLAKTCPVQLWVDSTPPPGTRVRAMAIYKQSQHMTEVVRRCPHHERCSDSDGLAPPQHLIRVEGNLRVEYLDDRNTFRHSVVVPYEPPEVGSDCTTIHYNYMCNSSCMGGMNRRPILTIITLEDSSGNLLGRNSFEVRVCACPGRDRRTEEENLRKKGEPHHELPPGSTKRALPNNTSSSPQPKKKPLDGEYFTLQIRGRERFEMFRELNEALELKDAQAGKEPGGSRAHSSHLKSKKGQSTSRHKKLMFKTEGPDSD

Row | SMILES | activation | Potency
1 | N#CC1C(=O)N=C(c2cc(Cl)ccc2O)C=C1c1cc(OCc2ccccc2)cc(OCc2ccccc2)c1 (stereo not given) | -17.7% (inactive) | –
2 | C/C=C(\C)C(=O)OC[C@H]1O[C@@H](O[C@H]2[C@@H](O[C@H]3O[C@H](CO)[C@@H](O)[C@H](O)[C@H]3O[C@@H]3O[C@H](CO)[C@@H](O)[C@H](O)[C@H]3O)O[C@H](COC(=O)/C(C)=C/C)[C@@H](O)[C@@H]2O)[C@H](O)[C@@H](O)[C@@H]1O | -8.4% (inactive) | –
3 | CC(C)CC(=O)NCCn1cc(C(=O)O)c(=O)cc1C(O)c1ccccc1 (stereo not given) | -1.53% (inactive) | –
4 | O=C1NC2CCc3nc4ccccc4c(=O)n3C2=Nc2ccccc21 (stereo not given) | -8.93% (inactive) | –
5 | C[C@@H]1CC[C@]2(C(=O)O)CC[C@]3(C)C(=CCC4[C@@]5(C)C[C@@H](O)[C@@H](O)C(C)(C)C5CC[C@]43C)C2[C@]1(C)O (stereo not given in full) | -5.36% (inactive) | –
6 | CCNC(=O)Nc1ccc(-c2nc3c(c(N4CCOC[C@@H]4C)n2)CCN(c2ncccn2)C3)cc1 | -14.3% (inactive) | –
7 | COc1cc(/C=C/C(=O)OC2CC(OC(C)=O)C(OC(C)=O)C3C2CCC2C(=O)OC(c4ccoc4)CC23C)ccc1O[C@@H]1O[C@H](CO)[C@@H](O)[C@H](O)[C@H]1O (stereo not given in full) | -16% (inactive) | –
8 | CC1=CCC2C(C)(C)CCCC2(C)C1CC12OC1C(O)C(CO)=CC2O (stereo not given) | -16.8% (inactive) | –
9 | CC(=O)OC[C@]12[C@@H](OC(=O)c3ccoc3)C[C@@H]3[C@@H](OC(C)=O)[C@]1(OC3(C)C)[C@@](C)(O)C[C@H](OC(=O)c1ccoc1)[C@@H]2OC(=O)c1ccoc1 | -9.16% (inactive) | –
10 | COc1ccc(C2(N(C)C(=O)c3ccc(NC(=O)c4ccco4)cc3)CCOCC2)cc1 | -10.7% (inactive) | –
11 | CCC/C=C/C(=O)O[C@H]1CC(C)(C)CC2[C@@]13[C@H](O)C[C@]1(C)[C@@]2(CCC2[C@@]4(C)CC[C@H](O[C@@H]5O[C@H](C(=O)O)[C@@H](O)[C@H](O[C@@H]6O[C@H](CO)[C@H](O)[C@H](O)[C@H]6O[C@@H]6O[C@@H](C)[C@H](O)[C@@H](O)[C@H]6O[C@@H]6OC[C@](O)(CO)[C@H]6O)[C@H]5O[C@@H]5O[C@H](CO)[C@H](O)[C@H](O)[C@H]5O)C(C)(C)C4CC[C@]21C)O[C@H]3O (stereo not given in full) | -12.5% (inactive) | –
12 | C/C(=C\CCC1(C)C2CC3C(C2)C31C)C(=O)O (stereo not given) | 5.36% (inactive) | –
13 | CC(C)(C)NS(=O)(=O)c1cncc(-c2cc(F)c3nc(N)nn3c2)c1 | 5.36% (inactive) | –
14 | NCCOCCOCCNC(=O)Cc1ccc(Nc2nc(NCc3ccc(F)cc3)nc(NCC3CCCCC3)n2)cc1 | 2.33% (inactive) | –
15 | CC[C@H](C)[C@@H]1NC(=O)[C@H](Cc2ccc(OC)cc2)NC(=O)CCCSC[C@@H](C(=O)N2CCC[C@H]2C(=O)N[C@@H](CC(C)C)C(=O)NCC(N)=O)NC(=O)[C@H](CC(N)=O)NC(=O)[C@H](CCC(N)=O)NC1=O (Y(Me)IQNCPLG-NH2; linker N-5 via X4) | -10.3% (inactive) | –
16 | C=C1C(O)C[C@@H]2C(C(=O)O)=CO[C@@H](O[C@@H]3O[C@H](CO)[C@@H](O)[C@H](O)[C@H]3OC(=O)c3ccc(O)cc3)[C@H]12 (stereo not given in full) | 9.82% (inactive) | –
17 | O=C(N[C@@H]1CCCc2c1cnn2-c1ccc(F)cc1F)c1ccccn1 | 12.3% (inactive) | –
18 | COc1ccc(F)cc1-c1cc(NC(=O)[C@@H]2CCCNC2)ncc1Cl | – | 269 nM (active)
19 | CC1(C)CC[C@]2(C(=O)O)CC[C@]3(C)C(=CCC4[C@@]5(C)C[C@H](O)[C@H](O[C@@H]6OC[C@H](O)[C@H](O)[C@H]6O)[C@@](C)(CO)C5CC[C@]43C)[C@@H]2C1 (stereo not given in full) | -9.16% (inactive) | –
20 | CCC(C)(O)C(O)C(=O)OCc1ccc(O[C@@H]2O[C@H](CO)[C@@H](O)[C@H](O)[C@H]2O)c(OC)c1 (stereo not given in full) | -5.36% (inactive) | –

Row | SMILES | activation | Potency
21 | CC(C)C(NC(=O)c1ccc2ccccc2n1)C(=O)NC(CC(=O)O)C(=O)COc1c(F)cccc1F (stereo not given) | 2.33% (inactive) | –
22 | Cn1c(=O)c(F)c(Nc2ccc(I)cc2F)c2c(=O)n(CC(O)CO)cnc21 (stereo not given) | 14.3% (inactive) | –
23 | Clc1ccc(CN[C@H]2CCN(c3ncc(Br)cn3)C2)c(Cl)c1 | 3.57% (inactive) | –
24 | CCC(C)C(=O)O[C@H]1[C@@H](OC(=O)c2ccoc2)C[C@](C)(O)[C@]23OC(C)(C)[C@H](C[C@H](OC(=O)c4ccoc4)[C@]12COC(C)=O)[C@H]3OC(C)=O (stereo not given in full) | 17.6% (inactive) | –
25 | C/C(=C\CCC(C)(O)c1ccc(C)cc1)C(=O)O (stereo not given) | -12.2% (inactive) | –
26 | C=C(C)C1CCC2(C(=O)OC3OC(COC4OC(CO)C(O)C(O)C4O)C(OC4OC(C)C(O)C(O)C4O)C(O)C3O)CCC3(C(=O)O)C(CCC4C5(C)CCC(=O)C(C)(C)C5CCC43C)C12 (stereo not given) | -8.4% (inactive) | –
27 | CC1(C)CC2C(O)C3=C(CC(C)(O)C2C1)C(=O)OC3 (stereo not given) | -6.87% (inactive) | –
28 | C=C1C(OC(C)=O)[C@@]23CCC4[C@](C)(C(=O)O)CCC[C@@]4(C)[C@]2(O)CC[C@H]1C3 (stereo not given in full) | 8.93% (inactive) | –
29 | O=C(OC[C@H]1O[C@H](O[C@]2(CO)O[C@H](CO)[C@@H](O)[C@@H]2O)[C@H](O)[C@@H](O)[C@@H]1O)c1ccc(O)cc1 | -2.68% (inactive) | –
30 | CC1=CC(=O)CC(C)(C)[C@H]1/C=C/C(CO)O[C@@H]1O[C@H](CO)[C@@H](O)[C@H](O)[C@H]1O (stereo not given in full) | 9.16% (inactive) | –
31 | CC12CC34CC(O)C5C(CO)(CO)CC(=O)CC5(C)C3CC1C2C4 (stereo not given) | 5.34% (inactive) | –
32 | CCC(C)/C=C(C)/C=C/C1=CC2=C(Cl)C(=O)C(C)(O)C(=O)C2(O)C(OC)O1 (stereo not given) | 28.2% (inactive) | –
33 | CC1CC(=O)C2=C(O1)OC1(C)CCC3C(C)(C)C=CC(=O)C3(C)C1C2 (stereo not given) | -29.5% (inactive) | –
34 | CC1(C)CC2C3=CCC4C5(C)CCC(OC6OC(CO)C(O)C(OC7OC(CO)C(O)C(OC8OC(CO)C(O)C(OC9OC(COC%10OC(CO)C(O)C(O)C%10O)C(O)C(O)C9O)C8O)C7O)C6O)C(C)(C)C5CCC4(C)C3(C)CCC2(C(=O)O)CC1O (stereo not given) | -24.4% (inactive) | –
35 | COc1cc(/C=C/C(=O)OC[C@H]2O[C@@](CO)(O[C@H]3O[C@H](CO)[C@@H](O)[C@H](O)[C@H]3O)[C@@H](OC(=O)/C=C/c3ccc(O)c(OC)c3)[C@@H]2O)ccc1O | -3.82% (inactive) | –
36 | C=C[C@](C)(O)CC[C@H]1C(C)=CC(=O)[C@H]2C(C)(C)CCC[C@]12C | 3.57% (inactive) | –
37 | CC(O)/C=C/C1(O)C(C)C(O[C@@H]2O[C@H](CO)[C@@H](O)[C@H](O)[C@H]2O)C(O)CC1(C)C (stereo not given in full) | -10.7% (inactive) | –
38 | Nc1c(Br)cc(Br)cc1CNC1CCC(O)CC1 (stereo not given) | 29.7% (inactive) | –
39 | O=C(CCC1CCN(Cc2ccccc2)CC1)c1ccc2c(c1)NCCCC2 | 6.33% (inactive) | –
40 | CC1(C)CC[C@]2(C(=O)O[C@@H]3O[C@H](CO)[C@@H](O)[C@H](O)[C@H]3O)CC[C@]3(C)C(=CCC4[C@@]5(C)C[C@@H](O)[C@H](O)[C@](C)(C=O)C5CC[C@]43C)[C@@H]2[C@@H]1O (stereo not given in full) | -0.893% (inactive) | –
